Compound activity from PubChem BioAssay.
Platelet DG rel = platelet dense granule release activity. human platelet-rich plasma, SFLLRN dense granule ATP release, luminescence. inhibition, %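 (compounds screened at 7.5 µM in platelet-rich plasma)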. actives 0.22% (n = 300,000). AID 1663;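 active means mean replicate score, as percent of positive control, at or above 50; inconclusive means mean below 50 but at least one replicate at or above 50; inactive means mean and every replicate below 50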
Wee1 stabilizer = inhibitors of human Wee1 degradation. P30291. HeLa Luc-Wee1K328M stability, luciferase luminescence; 100% = proteasome inhibitor MG132 effect. reporter increase, % at 5 µM. actives 1.2% (n = 220,000);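 active means activation above the mean of all tested compounds plus 3 SD, set per screening run, cut at about 8.8% in these data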;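 further: cells exposed to compound for 20 h before luminescence read; 0% = DMSO alone and 100% = MG132 at 30 µM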
Target sequence (P30291 whole entry K328M): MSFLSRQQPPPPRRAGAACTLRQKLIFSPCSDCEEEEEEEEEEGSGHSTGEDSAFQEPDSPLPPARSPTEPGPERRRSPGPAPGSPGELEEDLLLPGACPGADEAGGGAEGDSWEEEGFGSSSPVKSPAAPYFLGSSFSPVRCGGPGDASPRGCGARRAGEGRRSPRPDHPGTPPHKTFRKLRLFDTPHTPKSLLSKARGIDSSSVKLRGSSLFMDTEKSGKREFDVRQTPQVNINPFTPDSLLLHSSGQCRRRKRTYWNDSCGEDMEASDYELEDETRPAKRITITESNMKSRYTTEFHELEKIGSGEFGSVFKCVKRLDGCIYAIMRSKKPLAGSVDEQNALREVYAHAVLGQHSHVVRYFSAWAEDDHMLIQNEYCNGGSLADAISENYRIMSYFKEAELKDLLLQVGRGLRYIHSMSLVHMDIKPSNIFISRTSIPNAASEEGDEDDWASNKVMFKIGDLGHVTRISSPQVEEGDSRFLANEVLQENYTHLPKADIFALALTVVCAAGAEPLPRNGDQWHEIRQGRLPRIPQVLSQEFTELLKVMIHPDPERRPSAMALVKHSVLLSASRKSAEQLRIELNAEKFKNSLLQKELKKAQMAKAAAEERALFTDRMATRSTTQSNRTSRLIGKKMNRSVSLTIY
HIF activator = HIF pathway transcriptional activation; actives 0.32% (n = 300,000); activation, % at 7.5 µM (by protocol); U2OS HRE-luciferase reporter, luminescence; normalized: DMSO 0%, desferrioxamine 100%;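 active means mean activation of at least 10% of the iron chelator positive control signal, with at least half of replicates also reaching 10%; inconclusive means mean and replicate majority disagree about reaching 10%; inactive means mean and most replicates under 10%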
aSyn 5UTR inh = 5' untranslated region of α-synuclein, MLPCN primary screen; alpha-synuclein 5'UTR reporter, inhibitor activity; AID 1813; inhibition, % (tested at 7.5 µM); actives 0.82% (n = 300,000); in the data active means inhibition above about 60%; inconclusive means no clear call, values can overlap the other calls;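 further: H4 neuroglioblastoma cells stably carrying SNCA 5'UTR luciferase fusion; 0% = DMSO wells and 100% = positive control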
KLF5 inh = kruppel-like factor 5 inhibition; DLD-1 KLF5 promoter-luciferase reporter, luminescence; AID 1700; actives 0.23% (n = 290,000); inhibition, % at 5 µM;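 active means inhibition above a per-plate limit of that plate's mean compound inhibition plus 3 SD, cut at about 60% in these data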;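 further: 0% = DMSO wells and 100% = LY294002 at 200 µM; higher means less KLF5 promoter-driven luciferase light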
Numbers without * were called inactive; u = inconclusive; x = not tested or not shown. The list is not random: actives were taken first. Their share in the collection is about 2.1%.

SMILES	Platelet DG rel	Wee1 stabilizer	HIF activator	aSyn 5UTR inh	KLF5 inh
Cc1noc(C)c1CSc1nc2ccccc2c(=O)n1-c1ccccc1	9	-2	1	1	7
Cn1nc(C(C)(C)C)cc1C(=O)NCc1ccc2c(c1)OCO2	-1	x	1	5	27
COCCOc1ccc(C(F)(F)F)cc1NC(=O)CN1C(=O)NC2(CCc3ccccc32)C1=O (centres undefined)	-2	x	0	13	x
N#C/C(=C\c1ccc(OCc2cccc(C(=O)O)c2)cc1)C(=O)NCc1ccco1	-6	9.2*	-1	-31	-164
Cc1ccc(O)c(C(=O)/C=C/c2ccc3c(c2)OCCCO3)c1	-3	9.2*	3	-188	-36
COc1ccc(CC(=O)N2CCNC2=O)cc1	-2	29*	0	3	10
O=C(CSc1nnc(-c2ccccc2Cl)o1)N1CCOCC1	0	x	14*	-124	-77
O=C(CCCCCNC(=O)N1CCn2c1nc1ccccc12)NCCc1ccccc1	5	x	1	9	-18
CC(=O)Cn1cnc2c(cnn2-c2ccc(C)c(C)c2)c1=O	2	x	-8	-106	-141
COc1cc(/C=C/c2cc[n+](C)cc2)ccc1OCC(=O)Nc1ccccc1	-4	x	2	-76	9
Cc1ccc(C(=O)c2c3ccc([N+](=O)[O-])cc3[n+]([O-])n2CCCN)cc1	-1	x	2	63*	x
COc1cccc(/C=N\NC(=O)Cn2nnc3ccccc32)c1O	0	-3	16*	17	-9
CCN1CCN(S(=O)(=O)c2ccc(OC)c(NC(=O)c3ccccc3)c2)CC1	3	x	0	21	10
COC(=O)c1ccc(NC(=O)CN2CCC(NC(=O)c3ccco3)CC2)cc1	-1	11*	0	2	13
COCCNC(=O)CN(c1cc(C(F)(F)F)ccc1Cl)S(C)(=O)=O	-18	10*	0	34	1
CC(=O)N(O)CCCCCNC(=O)CCC(=O)N(O)CCCCCNC(=O)CCC(=O)N(O)CCCCCN	-3	-3	19*	75*	-7
CSC1=C(C#N)C(c2ccc(Cl)cc2)C2=C(CC(C)(C)CC2=O)N1 (centres undefined)	3	x	-1	71*	x
CCOc1cc(/C=N/NC(=O)c2cc(-c3cccnc3)nc3ccccc23)ccc1O	10	-2	0	-3	-2
COc1ccc(C(=O)N/N=C/c2sc3ccccc3c2O)cc1	-16	0	0	84*	-13
COc1ccc(CNC(=O)c2cc(S(=O)(=O)N3CCOCC3)cn2C)cc1	-28	x	0	1	-13
O=C1CCNc2cc3ccccc3cc21	-12	0	-1	78*	3
CCC(NS(=O)(=O)c1ccc(C)cc1)C(=O)N1CCOCCOCCOCCOCC1 (centres undefined)	-11	x	0	1	-3
O=C(CNC(=O)c1cccc(Cl)c1)NCCCSc1ccccc1	8	x	0	4	x
O=C1CCCCC1Sc1nnc(Nc2ccccc2)s1 (centres undefined)	-8	8.9*	6	-127	-120
Brc1ccc(N/N=C(/N=Nc2nn[nH]n2)c2ccccc2)cc1	6	-4	84*	97*	43
SMILES	Platelet DG rel	Wee1 stabilizer	HIF activator	aSyn 5UTR inh	KLF5 inh
O=C(CN1CCCc2ccccc21)NC(=O)NC1CCCCC1	24	9.2*	2	-38	-18
Cc1ccc(C)c(OCC(=O)Nc2c[nH]c(=O)[nH]c2=O)c1	40	-1	1	81*	-3
COc1cc2cc(-c3ccc(OC)c(OC)c3C)nc(N)c2cc1OC	-13	x	1	96*	x
Cc1cccc(N/N=C(\C=N\N)C(=O)c2ccc(Br)cc2)c1	5	-1	0	-32	16
O=C(Cc1ccc(F)cc1)NCC1CCCO1 (centres undefined)	5	0	0	-8	-42
CCC(C)(C)NC(=O)C(c1ccccc1Cl)N(C(=O)CCC(=O)Nc1cc(C)on1)c1ccc(NC(C)=O)cc1 (centres undefined)	-13	x	-1	3	13
COc1ccc2nc(SCC(=O)N3CCNC3=O)[nH]c2c1	-6	9.0*	2	-61	-82
O=C(c1ccc(Cl)cc1)C1CCCN(Cc2ccc(Oc3ncccn3)cc2)C1 (centres undefined)	52*	2	0	1	0
CCOc1cccc(-c2c(C(=O)N/N=C(\C)c3ccccn3)nnn2-c2nonc2N)c1	13	x	16*	90*	58
CCOc1ccccc1-n1c(CN2CCN(C(=O)c3ccco3)CC2)nc2ccccc2c1=O	7	2	-2	111*	-7
COc1ccc(-n2cc(-c3ccccc3)c3c(NCCCN4CCOCC4)ncnc32)cc1	-6	8.9*	0	17	-9
CC1CCN(c2c(NCc3ccc(C(=O)N4CCc5ccccc54)cc3)c(=O)c2=O)CC1	-7	2	0	88*	-14
O=C(/C=C/c1ccco1)NC(=S)Nc1cc(-c2nc3ccccc3s2)ccc1Cl	x	2	x	x	-14
COCCN(C(=O)COC(=O)CCOc1cccc(C)c1)c1c(N)n(Cc2ccccc2)c(=O)[nH]c1=O	-5	x	0	-1	x
O=C(CCCN1C(=O)/C(=C/c2ccc3c(c2)OCO3)SC1=S)Nc1cccc(C(=O)O)c1	0	x	-3	73*	-36
COc1ccc(-n2c(C)cc(C(=O)CCl)c2C)cc1	5	1	16*	65*	-53
Cc1cccc(C(=O)NCC(=O)Nc2ccncc2)c1	-5	x	0	8	x
COc1ccc(-c2ccc3oc(-c4ccc(OC)cc4)c(C#CC4(O)CCCCC4)c3c2)cc1	4	x	0	35	x
CN(C)/N=C/C=C1\CCC/C(=C/c2cccs2)C1=O	6	8	10*	-173	-236
Cc1nn(C(C)C(=O)NCCCc2ccccc2)c(=O)c2nn(-c3ccccc3)c(C)c12 (centres undefined)	10	x	-1	-5	-2
Cc1ccc(S(=O)(=O)N2CCC3(CC2)OCCN3S(=O)(=O)c2c(C)cc(C)cc2C)cc1	22	x	0	-2	x
CCN(CC)CCCNc1nc2ccccc2[nH]1	18	-2	0	-15	-44
COc1c(Cl)cc(Cl)cc1/C=N/NC(=O)c1nnn(-c2nonc2N)c1CN1CCC(C)CC1	5	x	0	4	-24
CCc1ccccc1NC(=O)Nc1cnccn1	15	x	0	17	-14
